In the library only some 2.5% were active in any assay of this set; here they are far more common.
TWEAK-Fn14 inh = inhibitors of TWEAK-Fn14 interaction signaling. TWEAK-stimulated Fn14 reporter cells, luciferase luminescence, 8 h. inhibition, % at 10 µM. hit rate 2% among 360,000. AID 1159606; in the data active = inhibition above about 50%
EWS-Fli inh = inhibitors of EWS/Fli oncoprotein transcriptional activity | A673 NR0B1-luciferase reporter, viability-normalised | inhibition, % at 12.6 µM | hit rate 0.67% among 350,000;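 active = mean inhibition of at least 50% after viability correction, with every replicate also passing that limit; inconclusive = mean reaches 50% but only one of two replicates passes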;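 also: firefly luciferase signal divided by Alamar Blue viability fluorescence both relative to DMSO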
TROY NFkB inh = inhibitors of TROY-dependent NF-kB signaling; Q293 LMP1-TROYcd NF-kB luciferase reporter, 4 h; inhibition, % at 10 µM; hit rate 0.98% among 360,000;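 active = compounds whose plate-normalised and pattern-corrected inhibition of the luciferase reporter signal at the single screening dose is 50% or more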
LGR2 antag = Drosophila LGR2 receptor signaling inhibition. HEK293 LGR2, CRE-luciferase, bursicon-stimulated, 4 h. inhibition, % at 9.99 µM. hit rate 0.35% among 380,000. AID 720647;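 active = drop in luminescence signal, shown as inhibition above about 50% in the replicate tests, limit read from the data, passing the limit was not always enough; inconclusive = probably only some replicates passing the limit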;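 also: agonist challenge used bursicon conditioned medium at about half maximal strength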
LMP1 NFkB inh = Epstein-Barr LMP1 NF-kappaB reporter inhibition | LMP1-induced NF-kappaB luciferase reporter cells, luminescence | inhibition, % at 12.5 µM | hit rate 0.69% among 350,000 | AID 504558; in the data active = inhibition above about 41%; inconclusive = no clear call, values can overlap the other calls;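 also: 0% = neutral control wells and 100% = reference inhibitor control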
* hit, by the source's call; ? = inconclusive; · = no result shown; ! = not active in a repeat.

SMILES | TWEAK-Fn14 inh | EWS-Fli inh | TROY NFkB inh | LGR2 antag | LMP1 NFkB inh
CC=Cc1ccc2n(c1=O)C[C@@H]1[C@@H](CO)[C@H](C(=O)NCC(F)(F)F)N(CC)[C@H]21 (mixture of isomers) | · | -0.4 | · | -9.1 | ·
CCC(=O)N1CCN(c2cc(C)ccc2C)CC1 | 76.2* | · | -9.5 | · | 1.6
COc1ccc(-n2c(SCC(=O)Nc3cc(C)on3)nc3c(c2=O)SCC3)cc1 | -3.3 | -6.7 | -7.7 | 1.5 | 82.6*
O=C(/C=C/c1ccccc1)Nc1ncn[nH]1 | 69.7* | 9.9 | -9.4 | -2.1 | -17.3
CC(=O)N1[C@@H]2Cn3c(ccc(-c4ccccc4)c3=O)[C@H]1[C@@H](C(=O)N1CCN(C)CC1)[C@@H]2CO | · | -7.3 | · | -24.9 | ·
COc1ccc(/C=N/NC(=O)c2ccoc2C)cc1COc1c(C)cccc1C | 74.4* | · | 41.1 | · | 21.2
CCc1ccc(-c2csc(NC(=O)C3CC(=O)N(c4ccc5c(c4)OCCO5)C3)n2)cc1 (configuration not stated) | 74.7* | 8.4 | 48.0 | · | 25.0
CNC(=O)c1cc(Cl)c(OC)c(OC)c1 | 0.5 | 2.5 | 14.1 | · | -1.6
O=C(NNC(=O)c1cccs1)Nc1cccc(Cl)c1 | -10.6 | · | -21.1 | · | -3.2
CCCCCOC(=O)C1=C(C)NC(=O)NC1c1ccc(OC)cc1 (configuration not stated) | 69.9* | 10.5 | 2.8 | 28.9 | 1.6
CC1CCN(c2nc3ccc(C(=O)NCCCN4CCCCC4)cc3s2)CC1 | -2.5 | -81.4 | -57.8 | -67.7 | -95.1
Cc1cccc(C(=O)n2c(=S)nc3ccccn32)c1 | 76.8* | · | 43.1 | · | 30.1
Cc1ccccc1C(=O)NC1CCN(Cc2ccccc2)CC1 | -0.3 | -0.4 | -10.0 | 2.3 | 3.2
CN1CCN(C(=O)C[C@H]2CC[C@@H]3[C@H](COC[C@@H](O)CN3Cc3ccc(Oc4ccccc4)cc3)O2)CC1 | · | 22.2 | · | -9.1 | ·
COc1ccc(C/C(C)=N/NC(=S)Nc2ccccc2F)cc1 | 70.9* | -55.7 | 78.7* | -32.7 | -8.0
CO[C@H]1CN(C)C(=O)c2cc(NC(=O)c3ccc(-c4ccccc4)cc3)ccc2OC[C@@H](C)NC[C@@H]1C | · | 1.5 | · | 22.5 | ·
CCCC(=O)N1CC2(CCN(S(=O)(=O)CC)CC2)c2c(n(C)c3cc(OC)ccc23)[C@@H]1CO | · | 6.5 | · | -10.5 | ·
C=CCn1c(C)cc(C(=O)COC(=O)[C@@H](NC(=O)c2ccccc2Cl)C(C)C)c1C | 54.5* | -17.3 | 41.9 | ? | 17.3
CC(C)(C)c1ccc(-c2noc(CCC(=O)Nc3cccnc3)n2)cc1 | 36.2 | 43.6 | 58.1* | 15.9 | 78.3*
COc1ccc2cc3cc(C(=O)NCCN4CCN(c5ccccc5F)CC4)oc3nc2c1 | 67.2* | · | 59.8* | · | 20.7
COc1ccc(-c2ccc3n(c2=O)C[C@@H]2[C@@H](CO)[C@H](C(=O)N(C)C)[C@H]3N2C(=O)c2cnccn2)cc1 | · | -1.4 | · | -8.4 | ·
COc1ccccc1N/C=C/c1onc(C)c1[N+](=O)[O-] | 78.3* | · | 71.5* | 72.9* | -9.1
C[C@H]1C=C(C(=O)Nc2ccccc2)O[C@@H](OCCCCO)C1 | · | -32.5 | · | · | ·
CCn1c(CNC(=O)c2ccccc2F)cc2cc(C)ccc21 | -11.3 | -54.9 | -47.7 | -15.5 | -23.2
C[C@H]1CN([C@@H](C)CO)S(=O)(=O)c2ccc(C3=CCCCC3)cc2O[C@@H]1CN(C)Cc1ccccn1 | · | 65.4* | · | 11.2 | ·
SMILES | TWEAK-Fn14 inh | EWS-Fli inh | TROY NFkB inh | LGR2 antag | LMP1 NFkB inh
O=C(Nc1cc(S(=O)(=O)N2CCOCC2)ccc1Cl)c1cc([N+](=O)[O-])ccc1Cl | 77.5* | · | 4.5 | · | -1.0
CC(=O)Nc1ccc(NC(=O)C2Cc3c(-c4ccc5c(c4)OCO5)ccnc3O2)cc1 (configuration not stated) | -10.9 | 3.1 | 9.0 | 5.4 | ·
COC(=O)c1ccc(COc2cccc3c2CCN(Cc2ccccc2)C3=O)o1 | 35.0 | · | 28.1 | 11.2 | 3.2
Oc1cccc(/C=C/c2ccc3cccc(O)c3n2)c1 | 19.2 | 4.6 | -25.3 | -3.5 | -1.6
CC(=O)Nc1ccc(S(=O)(=O)NCCC(=O)OCc2nnc(-c3ccccc3)o2)cc1 | -3.8 | -0.8 | 17.5 | -17.0 | -8.8
O=c1c(Cl)c(Cl)cnn1Cc1nnc(-c2ccccc2Br)o1 | 92.0* | 46.3 | 64.4* | 103.4* | -106.6
COc1cccc(S(=O)(=O)NCc2ccc(C(=O)Nc3cccc(Cl)c3)cc2)c1 | 60.0* | · | 48.5 | · | -7.5
Cc1ccc(C)c(N2CCN(C(=O)Cn3cccc3)CC2)c1 | 5.2 | · | 12.4 | 8.9 | 7.7
CCCS(=O)(=O)N1CCN(C(=O)c2ccco2)CC1 | 77.1* | · | 12.9 | · | 0.8
COc1ccc(S(=O)(=O)N(C)C[C@H]2Oc3ccc(NS(=O)(=O)c4cccs4)cc3C(=O)N([C@@H](C)CO)C[C@@H]2C)cc1 | · | -1.5 | · | -3.7 | ·
C[C@@H]1CN([C@@H](C)CO)C(=O)c2cccc(NC(=O)NC3CCCCC3)c2O[C@@H]1CN(C)Cc1ccc2c(c1)OCO2 | · | -11.3 | · | 7.5 | ·
O=C(Nc1ccc2c(c1)OCO2)c1ccncc1 | -4.1 | · | -23.1 | · | -1.5
N#C[C@@H]1[C@H](c2ccc(C#Cc3cccc(F)c3)cc2)[C@@H](CO)N1C(=O)C1CC1 | · | ? | · | 53.9* | ·
O=C(NCCc1ccccc1)c1ccccc1Cl | 78.5* | 46.6 | 31.5 | 58.2* | 45.6*
C[C@@H](NC(=O)C[C@H]1C[C@H]2c3cc(NC(=O)C4CCOCC4)ccc3O[C@H]2[C@H](CO)O1)c1ccccc1 | · | 0.3 | · | 1.6 | ·
COc1cccc2[nH]c3c(N4CCCCC4)ncnc3c12 | -52.9 | · | -25.4 | · | -3.5
CC(=O)Nc1ccc(NC(=O)c2nc(S(=O)(=O)Cc3cccc(C)c3)ncc2Cl)cc1 | 70.0* | 61.1* | 74.8* | -39.2 | 6.9
CC(C)CN(C(=O)COC(=O)C12CC3CC(CC(C3)C1)C2)c1c(N)n(Cc2ccccc2)c(=O)[nH]c1=O | 54.7* | 30.0 | 20.9 | ? | -7.9
COc1ccc(CN(C)C[C@H]2Oc3ccc(NS(=O)(=O)c4cn(C)cn4)cc3CC(=O)N([C@@H](C)CO)C[C@H]2C)cc1 | · | -0.6 | · | 3.3 | ·
COC(=O)c1cc(=O)n(Cc2cccs2)c(=Nc2ccc(F)cc2)s1 | 55.5* | 11.7 | 3.8 | 55.5* | 0.5
NC(c1csc(NC(=O)Nc2ccc(OC(F)(F)F)cc2)n1)C1CCCCC1 (configuration not stated) | 2.5 | 54.9* | 7.2 | 16.4 | ·
CCOc1ccccc1/C=N/n1c(C2CCCCC2)n[nH]c1=S | -17.0 | 4.9 | 14.1 | 7.6 | -0.2
Cc1ccc(NC2=C(Cl)C(=O)c3ccccc3C2=O)cc1 | 10.7 | ? | -39.2 | -25.0 | -5.9
COc1cccc(-c2cnc3c(c2)C(=O)N([C@@H](C)CO)C[C@H](C)[C@H](CN(C)C(=O)CN(C)C)O3)c1 | · | 8.1 | · | 20.5 | ·
